Unmarked numbers belong to inactive results. For some of these results: Potency and affinity values are given separately. Calls of active or inactive are those of the source. Unless noted, no rule for the calls is given here.

A short description of assay [1]: antimalarial activity against Dd2 strain (AID 2302;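 active = growth inhibition above 50% at the single 2 µM test dose, taken to imply half-maximal potency below 2 µM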;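 also: 0% = DMSO untreated growth and 100% = chloroquine plus artemisinin killed control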). The conditions noted are these: P. falciparum Dd2 in RBCs, LDH growth readout, 72 h; at 2 µM; hits give high values.
Assay [2] is described as follows: HepG2 cytotoxicity, primary screen, cytotoxicity control for P. falciparum antimalarial project, cell-based, ATP luminescence (AID 2303;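 active = inhibition above 50%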;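 also: 0% = DMSO wells and 100% = digitonin-killed cells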). The conditions noted are these: HepG2 viability, 24-48 h, at 10 µM, hits give high values.
The target in assay [3] is L-lactate dehydrogenase (Plasmodium falciparum (isolate CDC / Honduras)) (UniProt Q27743). Description: PfLDH activity inhibition – cell lysate, 3D7 strain, counter-screen for P. falciparum growth inhibition project (AID 2304).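 Also: 0% = vehicle and 100% = reference inhibitor.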 The conditions noted are these: P. falciparum 3D7 crude extract, LDH APAD/NBT absorbance; at 2 µM; hits give high values. For orientation: Counterscreens check selectivity or assay interference.
Chain of L-lactate dehydrogenase (Plasmodium falciparum (isolate CDC / Honduras)) (Q27743 whole entry, looked up): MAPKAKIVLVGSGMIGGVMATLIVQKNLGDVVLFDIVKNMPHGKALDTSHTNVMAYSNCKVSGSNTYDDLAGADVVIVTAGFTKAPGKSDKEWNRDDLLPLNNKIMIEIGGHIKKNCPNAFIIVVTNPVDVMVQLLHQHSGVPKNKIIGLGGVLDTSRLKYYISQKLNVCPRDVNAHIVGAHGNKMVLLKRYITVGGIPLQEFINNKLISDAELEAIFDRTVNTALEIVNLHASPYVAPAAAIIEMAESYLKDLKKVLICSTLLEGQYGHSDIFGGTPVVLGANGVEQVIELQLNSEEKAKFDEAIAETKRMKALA

Assay [4] is described as follows: inhibition of 3D7 malaria parasite growth – strain 3D7 (AID 2306).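 Also: 0% = DMSO wells and 100% = chloroquine plus artemisinin control wells.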 The conditions noted are these: P. falciparum 3D7 erythrocytic growth, LDH absorbance, 72 h; at 2 µM; hits give high values.
In assay [5] the target is Calcium-dependent protein kinase 1 (Plasmodium falciparum (isolate 3D7)) (UniProt P62344). Description: PfCDPK1 kinase inhibitors, biochemical, TCAMS library (AID 1159585; cut-off not given, nearly all actives have IC50 up to about 0.98 µM;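 also: inhibitors leave more ATP so luminescence rises with inhibition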). The conditions noted are these: recombinant PfCDPK1, Kinase-Glo ATP depletion luminescence.
Chain of Calcium-dependent protein kinase 1 (Plasmodium falciparum (isolate 3D7)) (P62344 whole entry, looked up): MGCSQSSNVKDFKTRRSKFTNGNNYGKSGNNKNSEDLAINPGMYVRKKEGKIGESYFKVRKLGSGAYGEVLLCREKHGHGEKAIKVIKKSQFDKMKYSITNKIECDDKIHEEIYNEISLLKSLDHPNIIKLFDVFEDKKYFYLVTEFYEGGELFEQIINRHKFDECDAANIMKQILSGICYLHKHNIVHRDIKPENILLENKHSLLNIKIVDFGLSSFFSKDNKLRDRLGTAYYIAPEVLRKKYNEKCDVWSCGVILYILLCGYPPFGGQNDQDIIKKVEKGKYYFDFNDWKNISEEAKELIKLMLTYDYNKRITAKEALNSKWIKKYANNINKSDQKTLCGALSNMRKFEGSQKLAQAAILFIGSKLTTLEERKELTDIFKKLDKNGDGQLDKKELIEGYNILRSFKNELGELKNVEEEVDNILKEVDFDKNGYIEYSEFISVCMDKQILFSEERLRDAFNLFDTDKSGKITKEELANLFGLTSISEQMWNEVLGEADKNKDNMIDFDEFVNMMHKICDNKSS
The target of assay [6] is Plasmodium falciparum protein kinase 6 (PK6, PF3D7_1337100) (UniProt Q8IDW1). The assay is described as follows: PfPK6 kinase inhibitors, biochemical, TCAMS library (AID 1159586). Conditions: recombinant PfPK6, Kinase-Glo ATP depletion luminescence. A general note: Kinase-Glo measures the ATP left after a reaction by luminescence.
Chain of Plasmodium falciparum protein kinase 6 (PK6, PF3D7_1337100) (Q8IDW1 1-305): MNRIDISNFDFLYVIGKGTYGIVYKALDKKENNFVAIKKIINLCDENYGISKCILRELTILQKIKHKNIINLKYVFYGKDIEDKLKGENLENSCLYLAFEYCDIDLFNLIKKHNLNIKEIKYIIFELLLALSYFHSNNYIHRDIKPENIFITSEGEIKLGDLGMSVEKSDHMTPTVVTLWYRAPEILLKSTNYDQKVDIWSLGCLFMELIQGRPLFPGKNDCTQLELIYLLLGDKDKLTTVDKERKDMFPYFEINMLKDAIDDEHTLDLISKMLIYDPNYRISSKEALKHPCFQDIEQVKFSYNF
The target in assay [7] is Protein kinase 7 (PK7), Plasmodium falciparum 3D7 (PF3D7_0213400) (UniProt Q7YTF7). Description: inhibition of Plasmodium PK7 catalytic activity – biochemical, TCAMS antimalarial set, Kinase-Glo luminescence (AID 1159587). Conditions: recombinant PfPK7, Kinase-Glo ATP depletion luminescence.
Chain of Protein kinase 7 (PK7), Plasmodium falciparum 3D7 (PF3D7_0213400) (Q7YTF7 1-343): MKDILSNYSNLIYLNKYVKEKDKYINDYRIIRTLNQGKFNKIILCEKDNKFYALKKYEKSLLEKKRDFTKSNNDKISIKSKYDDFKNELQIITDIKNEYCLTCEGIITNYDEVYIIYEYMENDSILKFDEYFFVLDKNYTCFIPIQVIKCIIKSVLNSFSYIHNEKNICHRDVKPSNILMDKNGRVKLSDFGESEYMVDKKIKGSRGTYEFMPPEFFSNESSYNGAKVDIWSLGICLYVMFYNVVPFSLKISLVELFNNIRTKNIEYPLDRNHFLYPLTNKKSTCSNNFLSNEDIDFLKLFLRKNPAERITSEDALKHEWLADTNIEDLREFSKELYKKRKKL
The target of assay [8] is Calcium-dependent protein kinase 4 (Plasmodium falciparum (isolate 3D7)) (UniProt Q8IBS5). The assay is described as follows: PfCDPK4 kinase inhibitors, biochemical, TCAMS library (AID 1159588; cut-off not given, nearly all actives have IC50 up to about 0.91 µM). The conditions noted are these: recombinant PfCDPK4, Kinase-Glo ATP depletion luminescence.
Chain of Calcium-dependent protein kinase 4 (Plasmodium falciparum (isolate 3D7)) (Q8IBS5 whole entry, looked up): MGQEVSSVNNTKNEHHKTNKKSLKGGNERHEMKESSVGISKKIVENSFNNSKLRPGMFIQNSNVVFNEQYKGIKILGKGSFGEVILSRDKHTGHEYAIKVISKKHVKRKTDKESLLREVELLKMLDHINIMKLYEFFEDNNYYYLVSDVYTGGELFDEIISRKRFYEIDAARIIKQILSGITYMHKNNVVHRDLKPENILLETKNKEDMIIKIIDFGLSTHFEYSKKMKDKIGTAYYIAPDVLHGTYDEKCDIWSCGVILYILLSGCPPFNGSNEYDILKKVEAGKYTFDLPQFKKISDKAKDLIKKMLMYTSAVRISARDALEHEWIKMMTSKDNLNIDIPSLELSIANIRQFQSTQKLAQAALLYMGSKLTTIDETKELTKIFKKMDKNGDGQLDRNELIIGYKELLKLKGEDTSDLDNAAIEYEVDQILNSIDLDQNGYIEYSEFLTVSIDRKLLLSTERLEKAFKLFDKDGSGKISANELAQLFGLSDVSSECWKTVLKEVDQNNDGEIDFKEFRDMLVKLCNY

Consider `Oc1ccc2c(CNCCc3ccccc3)c(O)ccc2c1CNCCc1ccccc1`, for which the results for the growth inhibition in assay [1] and in assay [4] were 100% (active) and 99% (active), respectively. For the same compound, the inhibition (usually the drop in the measured response relative to a control, in per cent) in assay [2] was 24%; in assay [3], -8%. For the same compound, the result in assay [5], in assay [6], in assay [7] and in assay [8] was inactive.

On to `CCCN1CCN(c2cc(S(=O)(=O)Nc3ccc(C(=O)NCc4cccc(C(F)(F)F)c4)cc3)ccc2OC)CC1`, for which the growth inhibition in assay [1] is 8%; in assay [4] it was 92% (active). The inhibition is 27% in assay [2] and -3% in assay [3]. The result in assay [5], in assay [6], in assay [7] and in assay [8] was inactive.

As for `COc1ccc2nccc([C@@H](O)CN3CCC(NCCOc4cccc(F)c4F)CC3)c2c1`, the growth inhibition is 85% (active) in assay [1] and 102% (active) in assay [4]. Also, the inhibition in assay [2] was 9%; in assay [3], 3%. In addition, the outcome in assay [5], in assay [6], in assay [7] and in assay [8] was inactive.

For `COc1ccc(C2CC(=O)C3=C(C2)NC(C)=C(C(=O)OC2CCCC2)C3c2ccc(O)cc2)cc1OC` (stereo not given), the growth inhibition in assay [1] was 92% (active); in assay [4] it was 97% (active). Also, the inhibition is -9% in assay [2] and -7% in assay [3]. In addition, the result in assay [5], in assay [6], in assay [7] and in assay [8] was inactive.

Regarding `COc1ccc2nc(N3CCN(C(=O)OC(C)(C)C)CC3)nc(NCCCc3ccccc3)c2c1`, the growth inhibition in assay [1] was 95% (active); in assay [4], 102% (active). In addition, the results for the inhibition in assay [2] and in assay [3] were 9% and -2%, respectively. The result in assay [5], in assay [6], in assay [7] and in assay [8] was inactive.

Take `CC1(C)CC(=O)c2c(O)cc(OCc3ccncc3)cc2O1`: the growth inhibition is 47% in assay [1] and 92% (active) in assay [4]. In addition, the values for the inhibition in assay [2] and in assay [3] were 80% (active) and -1%, respectively. Moreover, the result in assay [5], in assay [6], in assay [7] and in assay [8] was inactive.

For the compound `O=C(NCC1COc2ccccc2O1)c1cnc2c(c1)nc(-c1cnc(-c3ccccc3)[nH]1)n2CCSCc1c(F)cccc1Cl` (stereo not given), the growth inhibition was 10% in assay [1] and 95% (active) in assay [4]. Also, the inhibition was 6% in assay [2] and 4% in assay [3]. In addition, the result in assay [5], in assay [6], in assay [7] and in assay [8] was inactive.

With `COc1ccc(C=NNc2nc(-c3ccccc3)cc(=O)[nH]2)cc1OC`, the values for the growth inhibition in assay [1] and in assay [4] were 93% (active) and 92% (active), respectively. In addition, the inhibition in assay [2] was 22%; in assay [3], 4%. The result in assay [5], in assay [6], in assay [7] and in assay [8] was inactive.

With `CCCCCc1cc(OC(=O)CCCN(CC)CC)c2c(c1)OC(C)(C)C=C2C1=CCN(Cc2ccc3ccccc3c2)CC1`, the growth inhibition in assay [1] is 92% (active); in assay [4] it was 100% (active). The inhibition in assay [2] was 94% (active); in assay [3] it was -2%. The outcome in assay [5], in assay [6], in assay [7] and in assay [8] was inactive.

On to `CC(=O)c1ccc(S(=O)(=O)N2CCC(C(=O)Nc3ccccc3N3CCCC3)CC2)cc1`, for which the values for the growth inhibition in assay [1] and in assay [4] were 99% (active) and 95% (active), respectively. Also, the inhibition in assay [2] was -3%; in assay [3], -8%. Also, the result in assay [5], in assay [6], in assay [7] and in assay [8] was inactive.

`CCC(C)c1ccc(Nc2nc(C)cc(N(CC)CCCN3CCCCC3)n2)cc1` (stereo not given): the growth inhibition in assay [1] is 83% (active); in assay [4], 101% (active). Besides, the inhibition is 55% (active) in assay [2] and -7% in assay [3]. Also, the outcome in assay [5], in assay [6], in assay [7] and in assay [8] was inactive.

With `c1ccc(-c2nc(NCCCn3ccnc3)cc(-c3ccncc3)n2)cc1`, the growth inhibition was 100% (active) in assay [1] and 103% (active) in assay [4]. The inhibition in assay [2] was 42%; in assay [3], -8%. In addition, the outcome in assay [5], in assay [6], in assay [7] and in assay [8] was inactive.

On to `COC(=O)C1(NC(=O)c2ccc(-n3nc(C)c(-c4ccccc4)c3N)cc2)CCCC1`, for which the results for the growth inhibition in assay [1] and in assay [4] were 81% (active) and 96% (active), respectively. Further, the figures for the inhibition in assay [2] and in assay [3] were 9% and -5%, respectively. In addition, the outcome in assay [5], in assay [6], in assay [7] and in assay [8] was inactive.

For `CCC(C)CN1CCCN(c2ccc(NC(=O)c3cccs3)cc2)CC1` (stereo not given), the growth inhibition is 95% (active) in assay [1] and 91% (active) in assay [4]. The inhibition in assay [2] was 4%; in assay [3], -2%. Besides, the result in assay [5], in assay [6], in assay [7] and in assay [8] was inactive.

Take `COc1cc(Cc2cnc(N)nc2N)ccc1OCc1ccc(-c2csnn2)cc1`: the figures for the growth inhibition in assay [1] and in assay [4] were -2% and 97% (active), respectively. Also, the inhibition is 33% in assay [2] and -4% in assay [3]. The outcome in assay [5], in assay [6], in assay [7] and in assay [8] was inactive.

In the case of `O=C(Nc1cc(Cl)cc(Cl)c1)Nc1ccccc1C(=O)NC1CCCCC1`, the values for the growth inhibition in assay [1] and in assay [4] were 100% (active) and 101% (active), respectively. For the same compound, the inhibition in assay [2] is 12%; in assay [3], 4%. In addition, the outcome in assay [5], in assay [6], in assay [7] and in assay [8] was inactive.

`CC1(C)[C@H]2CC[C@@H](CNc3nc(NCCc4cnc[nH]4)nc(Nc4ccc(Oc5ccccc5)cc4)n3)[C@@H]1C2`: the growth inhibition in assay [1] was 86% (active); in assay [4], 99% (active). Besides, the inhibition was 2% in assay [2] and 3% in assay [3]. The result in assay [5], in assay [6], in assay [7] and in assay [8] was inactive.

For the compound `COc1cc2nccc(Nc3ccc4c(cnn4Cc4ccccc4F)c3)c2cc1OC`, the growth inhibition in assay [1] was 91% (active); in assay [4], 101% (active). Moreover, the inhibition in assay [2] was 55% (active); in assay [3], -8%. Further, the result in assay [5], in assay [6], in assay [7] and in assay [8] was inactive.

As for `c1ccc(-n2cncn2)cc1`, the growth inhibition in assay [1] is 96% (active); in assay [4], 93% (active). Besides, the inhibition in assay [2] is 0%; in assay [3] it was 6%. For the same compound, the outcome in assay [5], in assay [6], in assay [7] and in assay [8] was inactive.

Consider `CC1Cc2ccccc2N1CC(=O)Nc1cc(C(F)(F)F)ccc1-n1cncn1` (stereo not given), for which the growth inhibition in assay [1] and in assay [4] was 97% (active) in each case. For the same compound, the inhibition in assay [2] is 17%; in assay [3], 1%. Besides, the outcome in assay [5], in assay [6], in assay [7] and in assay [8] was inactive.

The values above are taken from PubChem BioAssay.
